# According to PubChem BioAssay (NCATS):
# Inconclusive results are not listed. A call without a number means that no potency is given here. Calls of active or inactive are those of the source. Calls come from the whole dose curve; as a rule, active = well fitted inhibition curve with a large enough effect; inconclusive = small, poorly fitted or top-dose-only effect; inactive = flat fitted curve, though single readings scatter. Where a SMILES comes first, the peptide text is derived from it. [ ]: non-standard residue; d: D form. 2Abz = Nc1ccccc1C(=O)O
# Test: Primary qHTS for inhibitors of nuclear receptor binding SET domain protein 2 (NSD2) in an isogenic RCH-ACV NSD2 p.E1099K mutant (9B) (AID 1645876); note: nearly all actives have a fitted effect of over 70% in size
# Conditions: RCH-ACV (leukaemia line) NSD2 E1099K (9B) viability, CellTiter-Glo, 72 h; series mostly up to 44.9 µM
row,SMILES,Potency
1,C[C@H]1C[C@H]2[C@@H]3CCC4=CC(=O)C=C[C@]4(C)[C@@]3(F)[C@@H](O)C[C@]2(C)[C@@]1(O)C(=O)COP(=O)(O)O,inactive
2,CCC(C)(O)C(O)C(=O)OCc1ccc(O[C@@H]2O[C@H](CO)[C@@H](O)[C@H](O)[C@H]2O)cc1 (stereo partly drawn),inactive
3,COC(=O)c1ccc(O[C@@H]2O[C@H](CO)[C@@H](O)[C@H](O)[C@H]2O)c(OC)c1,inactive
4,C[C@@H]1CC[C@]2(C(=O)O[C@@H]3O[C@H](CO)[C@@H](O)[C@H](O)[C@H]3O)CC[C@]3(C)C(=CCC4[C@@]5(C)C[C@@H](O)[C@H](O)C(C)(C)C5CC[C@]43C)C2[C@]1(C)O (stereo partly drawn),inactive
5,COc1ccccc1-n1c(SCC(=O)Nc2nc3ccc(C)cc3s2)nc2c(c1=O)SCC2,inactive
6,CC1(O)CCC2C(C(=O)O)=COC(OC3OC(CO)C(O)C(O)C3OC(=O)/C=C/c3ccc(O)cc3)C21 (stereo not drawn),inactive
7,C=CC(C)(O)CO[C@@H]1O[C@H](CO)[C@@H](O)[C@H](O)[C@H]1O (stereo partly drawn),inactive
8,CC(=O)O[C@@H]1[C@@H](OC(=O)/C=C/c2ccccc2)[C@H](C)O[C@@H](O[C@H]2[C@@H]3C=CO[C@@H](O[C@@H]4O[C@H](CO)[C@@H](O)[C@H](O)[C@H]4O)[C@@H]3[C@@]3(CO)O[C@@H]23)[C@@H]1OC(C)=O,inactive
9,C=C1CCC[C@]2(C)C[C@]3(O)OC(=O)C(C)=C3C[C@@H]12,inactive
10,CNC(=O)c1ccc2cc([C@@]3(O)CCn4cncc43)ccc2c1,inactive
11,Cc1coc2c1CC1OC1(C)CCC1OC1(C)C2 (stereo not drawn),inactive
12,COc1cc(/C=C/CO)ccc1O[C@@H]1O[C@H](CO)[C@@H](O)[C@H](O)[C@H]1O,inactive
13,Cc1ncc([N+](=O)[O-])n1CC(O)CN1CCOCC1 (stereo not drawn),inactive
14,CC1(C)CCCC2(C)C(CO)C3CCC2C31 (stereo not drawn),inactive
15,C=C1C2=CC(O)C(C)C1(C)CC/C(C)=C/CCC1(C)OC1C2=O (stereo not drawn),inactive
16,NCc1ccc(OCCCc2sc(-c3ccc4c(c3)/C(=N/Nc3nc5ccccc5s3)CCC4)nc2C(=O)O)cc1,inactive
17,CC1CCC2C(C)(C)C(O)CCC2(C)C12Cc1c(O)cc3c(c1O2)CN=C3N (stereo not drawn),inactive
18,C=CC1(C)CC2=CCC3C(C)(C(=O)O)CCCC3(C)C2CC1OC(C)=O (stereo not drawn),inactive
19,CC(=O)OCC(=O)O[C@@H]1[C@H]2[C@@H](OC(=O)c3ccccc3)[C@@H](C)C[C@]2(O)[C@H](OC(C)=O)C2(C)[C@H]3CC(C)(C)C(=O)[C@@H]3CC1(OC(C)=O)[C@@H]2OC(C)=O (stereo partly drawn),inactive
20,CCNC(=O)[C@@H]1CCCN1C(=O)[C@H](CCCN=C(N)N)NC(=O)[C@H](CC(C)C)NC(=O)[C@@H](C)NC(=O)[C@H](Cc1ccc(O)cc1)NC(=O)[C@H](CO)NC(=O)[C@H](Cc1c[nH]c2ccccc12)NC(=O)[C@H](Cc1cnc[nH]1)NC(=O)[C@@H]1CCC(=O)N1,inactive
21,C=CC(C)(C)C12CC3C(=O)NC(Cc4cnc[nH]4)C(=O)N3C1Nc1ccccc12 (stereo not drawn),inactive
22,CC1=CC(=O)C[C@H]2[C@@H]1CC[C@@H](C)[C@]21CO[C@H](c2ccoc2)C1=O,inactive
23,COc1c(C)c2c(c(O)c1C/C=C(\C)CC/C=C(\C)CCC(=O)O)C(=O)OC2,inactive
24,CCC(C)C1NC(=O)C2CCCN2C(=O)C(C(C)C)NC(=O)c2ccccc2NC(=O)C(Cc2ccc(O)cc2)NC(=O)C(C)NC(=O)C(C(C)O)NC1=O (stereo not drawn) (cyclo([2Abz]VPITAY); configuration not given here),inactive
25,C=CCc1ccc(O[C@@H]2O[C@H](CO[C@@H]3O[C@H](CO)[C@@H](O)[C@H](O)[C@H]3O)[C@@H](O)[C@H](O)[C@H]2O)c(O)c1,inactive
26,C=C(C)C1CC2(CO)C(=CC1=O)CCC(O)C2C (stereo not drawn),inactive
27,O=C1[C@H](O[C@@H]2O[C@H](CO)[C@@H](O)[C@H](O)[C@H]2O)Oc2ccccc2N1O,inactive
28,CC1(C)CC2C(C1)C1(C)CCC13OC3(CO)C2O (stereo not drawn),inactive
